Values joined by “and” are separate entries in the source; they are usually repeats but may differ in a detail not shown here. Equal entries are not always repeated. The panel holds about 83,000 compounds, 20% with a hit somewhere; the sample as a whole holds those more often.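 Cell lines were cultured in 96-well plates, exposed to a single compound concentration, and assessed for percent growth 48 hours later.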 Active and inactive are the calls of the source. How the source made its calls: active means growth percent below 10; inactive means the rest.
Tested on: MDA-MB-468 breast
Test: NCI-60 one-dose screen, 48 h (100 = growth as untreated, 0 = no growth, -100 = all killed)
Settings: 10 µM unless noted

SMILES | growth
Nc1c(C(=O)Nc2cccc3ncccc23)sc2nc3c(cc12)C(=O)CCC3 | 12.4% (inactive)
Nc1nc(N)c2cc(CNc3ccc(C(=O)NC(CC(=O)O)C(=O)O)cc3)ccc2n1 (stereo not given) | 61.4% (inactive)
CCCn1cnc2c1c(=O)n(CCCCC(C)=O)c(=O)n2C | 107% (inactive)
Nc1cc(F)ccc1NC(=O)c1ccc(NC(=O)C/C=C/c2cccnc2)cn1 | -27.4% (active)
O=c1oc2ccccc2c(Cl)c1Cl | 4.65% (active)
COc1ccc(/C=N/NC(=O)Cn2nnc3ccccc32)cc1 | 103% (inactive)
C[n+]1cc2cc(C(N)=O)[nH]c3c(=N)c(Cl)c(N)c1c23 | 53.3% (inactive)
C=C1C(=O)O[C@H]2[C@H]1CC/C(COC(=O)/C=C\C(=O)NCc1ccc(Cn3c(=O)sn(-c4ccccc4)c3=O)cc1)=C\CC[C@@]1(C)O[C@@H]21 | 30.5% (inactive)
CCC(=O)C1C(=O)c2ccccc2C1=O | 115% (inactive)
O=C(NCc1cccnc1)/C(=C\c1ccc(Br)cc1)S(=O)(=O)c1ccccc1 | -58.9% (active)
CCCCNC(=O)NS(=O)(=O)Cc1ccccc1 | 112% (inactive)
COc1ccc(/C=C/C(=O)c2cc3c(N)c(C(=O)Nc4ccccc4Cl)sc3nc2C)cc1 | 5.35% (active)
CCCCCCCCN(CCCCCCCC)C(=O)CCl | 79.9% (inactive)
COc1cc(Nc2c3ccc(Cl)cc3nc3ccc(OC)cc23)c2ncccc2c1 | 36.3% (inactive)
c1ccc(Nc2nnc(-c3cc(-c4cccnc4)n(-c4ccccc4)n3)s2)cc1 | 104% (inactive)
Fc1ccc(Nc2nc3nonc3nc2Nc2ccc(F)cc2)cc1 | -4.42% (active)
Cn1c(=O)c2c(ncn2CC(=O)Nc2ccc(S(N)(=O)=O)cc2)n(C)c1=O | 102% (inactive)
COc1c(NC[C@H]2OC(O)[C@H](O)[C@@H](O)[C@@H]2O)c(=O)c1=O (stereo not given in full) | 94.1% (inactive)
CS(=O)(=O)Cc1cnc(C2OCCO2)s1 | 97.7% (inactive)
O=c1c2cc(F)ccc2sc2c(NCCN3CCCCC3)nc3ccccc3c12 | 6.41% (active)

SMILES | growth
COc1cccc(C(=O)OCC(O)C(=O)NC23CC4CC(CC(C4)C2)C3)c1 (stereo not given) | 88% (inactive)
O=C(Nc1ccccc1)Nc1cccc(Oc2nnc(Cl)c3ccccc23)c1 | 0.467% (active)
Cc1cc(=O)cc(C)n1-c1ccccc1 | 100% (inactive)
CSCCC1NC(=O)C(C(C)=Nc2ccccc2)=C1O (stereo not given) | 109% (inactive)
Cc1cc(C)c2nc(Nc3nc(C)c(C)c(=O)[nH]3)nc(C)c2c1 | -35.8% (active)
COc1cc(C(=O)/C=C/c2cn(-c3ccccc3)nc2-c2cccc(Nc3ccnc4cc(Cl)ccc34)c2)cc(OC)c1OC | 71.7% (inactive)
CCN1CCN(Cc2ccc(NC(=O)Nc3nc(-c4cc(OC)c(OC)c(OC)c4)cs3)cc2C(F)(F)F)CC1 | -0.339% (active)
CCn1c2ccccc2c2cc(NC(=O)Nc3ccc([N+](=O)[O-])cc3C)ccc21 | 7.62% (active)
Cc1ccc(NC(=O)c2[nH]c(SCCN(C)C)nc2-c2ccc(F)cc2)cc1Nc1ccc2ncn(C)c(=O)c2c1 | 92.1% (inactive)
C/C=C(/C)C(=O)OC1C=C(CO)C(=O)C(OC(=O)C2(C)OC2C)C1C(C)C (stereo not given) | -66.8% (active)
Cc1cc(N2CCN(CC(=O)Nc3ccc4c(ccn4Cc4ccccc4)c3)CC2)nc(N2CCOCC2)n1 | 67% (inactive)
COC(=O)[C@H]1CCCN1C(=O)C1CCCN1C(=O)[C@@H](Cc1ccccc1)NC(=S)Nc1cc(C(F)(F)F)cc(C(F)(F)F)c1 (stereo not given in full) | 100% (inactive) and 58.2% (inactive)
CCCCCCN(CCCCCC)CC(O)c1ccc2c3c(cccc13)CC2 (stereo not given) | 55.6% (inactive)
CCCCCCCCNc1ncnc2c1ncn2Cc1nnc2c3ccccc3c(Cl)nn12 | 40.6% (inactive)
CC1(C)CC[C@]2(C(=O)N3CCOCC3)CC[C@]3(C)C(=CC[C@@H]4[C@@]5(C)C/C(=C/c6ccncc6)C(=O)C(C)(C)[C@@H]5CC[C@]43C)[C@@H]2C1 | 3.46% (active)
C=C1C(=O)O[C@H]2[C@H]1CC/C(CNC(=O)c1cc3cc(OC)ccc3[nH]1)=C\CC[C@@]1(C)O[C@@H]21 | -67.7% (active)
CCn1c(Sc2nnc(Nc3ccccc3)s2)nc2c1c(=O)n(C)c(=O)n2C | 91.8% (inactive)
CN(C)CCC(O)(Cc1ccccc1)c1ccccc1 (stereo not given) | 110% (inactive)
CC(C)C1C2=C(NCCN1C(=O)Cc1ccccc1)C(C)(C)N(Cc1ccccc1)C2=O (stereo not given) | 95.5% (inactive)
COc1cc([C@@H]2c3cc4c(cc3[C@H](SC(=N)N)[C@H]3COC(=O)[C@H]23)OCO4)cc(OC)c1OC | -4.2% (active)

Source: PubChem BioAssay (NCI)
